From PubChem BioAssay AID2205 (University of Pittsburgh Molecular Library Screening Center, 2009)
Screen size: about 200,000 compounds; about 1,600 (0.8%) were called active.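 Rule for the calls: active = plate Z-score above 3 for both tubulin-high and condensed-nucleus cell shares, with cell loss under 80%, at 10 µM; inactive = the rest, inconclusive results apart.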 Many of the other results were omitted from the sample, so actives are more common in it than they were.

Assay: microtubule stabilizers in HeLa cells, primary screen, imaging, high-content imaging (AID 2205);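 for % tubulin-high responders: anti alpha tubulin signal scored within the nucleus-defined area of each cell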;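 for toxicity: 0% = mean cell density of plate MIN control wells and 100% = no cells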
Conditions: HeLa tubulin immunostaining HCS, 24 h, at 10 µM; % Hoechst-high responders: measured here: nuclear condensation Hoechst responders, stronger effect = higher value, share of cells brighter than vehicle mean+2SD; % tubulin-high responders: stronger effect = higher value, share of cells brighter than vehicle mean+2SD; toxicity: measured here: cytotoxicity by cell density

Row | Compound | % Hoechst-high responders [%] | % tubulin-high responders | toxicity [%]
1 | Cc1c(CN2CCC(CO)(CCOc3ccccc3)CC2)[nH]c2ccc(Cl)cc12 | 7.79 | 27.6% (active) | 29.9
2 | CCC(=O)/C(=C(/O)c1ccccc1)c1nc2ccccc2[nH]1 | 1.47 | 1.53% (inactive) | 1.79
3 | C=C(C)COc1ccc(-c2n[nH]c(C)c2-c2ccccc2OC)c(O)c1 | 4.86 | 6.2% (inactive) | 5.28
4 | COc1ccc(C(=O)n2nc(-c3ccc(C)cc3)nc2N)cc1OC | 34.9 | 48.4% (active) | 31.5
5 | COc1cc2c(cc1O)[C@H](Cc1ccc(Oc3cc(C[C@@H]4NCCc5cc(OC)c(O)cc54)ccc3O)cc1)NCC2 | 2.73 | 2.04% (inactive) | 13.6
6 | O=C(NC1CCCCCC1)c1cccnc1Sc1ccc(Cl)cc1 | 1.73 | 4.58% (inactive) | 7.66
7 | CCOc1cc(NS(=O)(=O)c2ccc(OC)cc2)c(OCC)cc1NC(C)=O | 0.933 | 2.92% (inactive) | 3.17
8 | CCCCCCCC1(C)NC(=O)N(CC(=O)Nc2cc(C)on2)C1=O (stereo not given) | 2.15 | 3.92% (inactive) | 9.17
9 | COc1ccccc1N1CC(O)=C(c2nc3ccccc3s2)C1=N | 9.29 | 17.8% (active) | 14.3
10 | O=C(Nc1cccc(F)c1)c1ccc(S(=O)(=O)N2CCCC2)cc1 | 3.36 | 4.55% (inactive) | 7.13
11 | COc1ccc(C2=NOC(C(=O)NCc3ccco3)C2)cc1OC (stereo not given) | 22.4 | 39.6% (active) | 66.2
12 | CCc1nc2ccccc2c(C(=O)NCc2ccc(OC)cc2)c1C | 2.73 | 2.02% (inactive) | 5.3
13 | Cc1ccc(C(=O)NC(=S)Nc2ccccc2C)cc1 | 1.22 | 1.11% (inactive) | 8.22
14 | CCN(CC)C(=O)C(=O)c1cn(CC(=O)NCc2ccc3c(c2)OCO3)c2ccccc12 | 2.88 | 3.53% (inactive) | 7.75
15 | CCC(C)(C(=O)Nc1ccccc1C)N(C(=O)CNC(C)=O)c1ccc(C)cc1 (stereo not given) | 3.25 | 4.21% (inactive) | 4.1
16 | N=C1C(c2nc3ccccc3s2)=C(O)CN1NC(=O)c1ccc([N+](=O)[O-])cc1 | 1.37 | 9.65% (inactive) | 4.7
17 | COC(=O)C1=C(C)OC(N)=C(C#N)C1c1cc(OC)ccc1OC (stereo not given) | 4.1 | 4.68% (inactive) | 10.9
18 | CC1(C)CC(=O)C(CC(=O)N2CCC(Cc3ccccc3)CC2)C(=O)C1 | 2.54 | 4.67% (inactive) | 7.14
19 | c1ccc(C2CNCc3c2ccc2ccccc32)cc1 (stereo not given) | 32.1 | 14% (active) | 25.9
20 | Cc1ccc(S(=O)(=O)N(C)C)cc1NC(=O)c1ccccc1Br | 2.26 | 1.77% (inactive) | 6.59
21 | O=C(Cn1nnc(-c2ccccc2)n1)N/N=C/c1ccc(-c2ccc(Cl)cc2)o1 | 2.75 | 3.12% (inactive) | 5.19
22 | Cc1cc(C)c2c(c1)cc(C)c1nnc(SCC(=O)Nc3cc(C)on3)n12 | 18.1 | 40.6% (active) | 66.4
23 | COc1ccc(-n2cc(CN(C)Cc3n[nH]c(=O)[nH]3)c(-c3cccc(F)c3)n2)cc1 | 0.946 | 1.61% (inactive) | 7.39
24 | Cc1cc(CNC(=O)c2cccc([N+](=O)[O-])c2)c2ccccc2n1 | 2.57 | 3.83% (inactive) | 1.18
25 | Cc1ccc(CNC(=O)C2CC(c3ccccc3[N+](=O)[O-])=NO2)o1 (stereo not given) | 2.18 | 1.45% (inactive) | 2.23

Row | Compound | % Hoechst-high responders [%] | % tubulin-high responders | toxicity [%]
26 | COc1ccccc1C1SCCN1C(=O)c1ccc([N+](=O)[O-])cc1 (stereo not given) | 3.5 | 3.9% (inactive) | 3.11
27 | COC(=O)C1=C(Nc2ccc(OC)cc2)C=C(C)C(C(=O)OC)C1c1ccc(C)cc1 (stereo not given) | 1.91 | 2.3% (inactive) | 12.1
28 | CS(=O)(=O)Nc1ccc(C2=NN(S(C)(=O)=O)C(c3cccs3)C2)cc1 (stereo not given) | 1.8 | 1.74% (inactive) | 6.29
29 | CN(C)CCCn1c(SCCN2C(=O)c3ccccc3C2=O)nc2ccccc2c1=O | 1.95 | 2.16% (inactive) | 6.21
30 | CC1=C(C(=O)Nc2ccccc2)C(c2ccco2)C(C#N)=C(SCC(N)=O)N1 (stereo not given) | 1.48 | 1.69% (inactive) | 9.84
31 | C=CCn1cc(C(=O)NCc2ccc(Cl)cc2)c(=O)c2cc(S(=O)(=O)N(CC)CC)ccc21 | 2.4 | 2.86% (inactive) | 5.36
32 | Cc1cc(NC(=O)CSc2nnc(Nc3ccccc3F)s2)no1 | 2.66 | 2.72% (inactive) | 6.41
33 | O=C(CCNS(=O)(=O)c1ccc(Br)s1)NCc1ccccc1Cl | 1.95 | 0.853% (inactive) | 9.73
34 | CCCCCCCC[n+]1cccc(C(=O)N2c3c(nc(N)[nH]c3=O)NC(C)C2C)c1 (stereo not given) | 2.15 | 1.56% (inactive) | 7.45
35 | O=C(c1snnc1-c1ccccc1)N1CCOCC1 | 2.21 | 5.38% (inactive) | 8.24
36 | Cc1[nH]n(-c2ccc(Cl)cc2)c(=O)c1/C=N/n1c(C)nc2ccccc2c1=O | 2.61 | 5.31% (inactive) | 6.25
37 | Cc1nccn1CCCNC(=O)CC1C(=O)NCCN1Cc1ccc(Cl)c(F)c1 (stereo not given) | 2.31 | 2.68% (inactive) | 1.05
38 | COC(=O)C1=C(Nc2ccc(C)cc2)C=C(C)C(C(=O)OC)C1c1ccc(F)cc1 (stereo not given) | 21.1 | 34.1% (active) | 39.5
39 | CC(=O)N1C(=O)/C(=C2\SC(=S)N(NC(=O)c3ccc(O)cc3)C2=O)c2ccccc21 | 2.97 | 2.55% (inactive) | 3.4
40 | NC(=O)c1ccc(NC(=O)COC(=O)c2c3c(nc4ccccc24)/C(=C\c2ccc4c(c2)OCO4)CCC3)cc1 | 1.77 | 5.36% (inactive) | 8.9
41 | CCCCn1c(N)c(N(CC)C(=O)/C=C/c2ccco2)c(=O)[nH]c1=O | 2.6 | 6.6% (inactive) | 4.9
42 | O=C(Nc1ccn(Cc2ccc(F)cc2)n1)c1ccncc1 | 1.77 | 2.77% (inactive) | 3.59
43 | COc1ccc(OC)c(/C=C/C(=O)OCC(=O)Nc2ccc3c(c2)OCCO3)c1 | 20.4 | 17.6% (active) | 25.4
44 | O=C(Nc1ccn(Cc2ccccc2)n1)c1cccc(F)c1 | 3.02 | 4.62% (inactive) | 3.61
45 | O=C(CN1CCN(Cc2ccc(F)cc2Cl)C1=O)NCc1cccs1 | 1.49 | 1.68% (inactive) | 2.53
46 | CCN1/C(=C\c2ccc3ccccc3[n+]2CC)Sc2cc(C)ccc21 | 5.5 | 8.18% (active) | 19.1
47 | Cc1nn(CC2CC2)c(=O)n1N(C)c1ncc(C(F)(F)F)cc1Cl | 3.3 | 5.71% (inactive) | 3.78
48 | CN(NC(=O)c1ccccc1)c1nc2ccccc2nc1C(F)(F)F | 38 | 48.6% (active) | 33.5
49 | CCOc1cccc(/C=N/N2C(=O)CSC2=S)c1O | 1.52 | 5.1% (inactive) | 14.4
50 | CCOC(=O)c1ccccc1NS(=O)(=O)c1ccc(OC)cc1 | 15.7 | 39.6% (active) | 61.3
